The supplement of paper PMC6555819

What was measured:
Assay in all cases: PBM binding z-score (relative to random genomic background probes); higher = stronger binding; sequences stand for … in GC…GCGATTGACAGCGTAGAATGAAGG
[1] = test system: FXR:RXRa (NR concentration 270 nM, RXRa partner concentration 90 nM)
In short: (§1)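 Ligand-free nuclear receptor dimers were bound for 1 h to custom Agilent 4×180K protein-binding microarrays. Detection used antibodies against each partner (one per run). Binding z-scores rest on regression-normalized fluorescence, with random background probes as the reference.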

[2] = test system: LXRa:RXRa (NR concentration 270 nM, RXRa partner concentration 90 nM)
In short: as §1

[3] = test system: LXRa homodimer (NR concentration 270 nM)
In short: as §1

[4] = test system: LXRb:RXRa (NR concentration 270 nM, RXRa partner concentration 90 nM)
In short: as §1

[5] = test system: LXRb homodimer (NR concentration 270 nM)
In short: as §1

[6] = test system: PPARa:RXRa (NR concentration 270 nM, RXRa partner concentration 90 nM)
In short: as §1

[7] = test system: PPARg:RXRa (NR concentration 180 nM, RXRa partner concentration 90 nM)
In short: as §1

[8] = test system: PPARg:RXRa 270nM:90nM, anti-RXR (NR concentration 270 nM, RXRa partner concentration 90 nM)
In short: as §1

[9] = test system: PPARg:RXRa 30nM:10nM, anti-RXR (NR concentration 30 nM, RXRa partner concentration 10 nM)
In short: as §1

[10] = test system: PPARg:RXRa 90nM:30nM, anti-RXR (NR concentration 90 nM, RXRa partner concentration 30 nM)
In short: as §1

Row | Sequence | PBM binding z-score [1] | PBM binding z-score [2] | PBM binding z-score [3] | PBM binding z-score [4] | PBM binding z-score [5] | PBM binding z-score [6] | PBM binding z-score [7] | PBM binding z-score [8] | PBM binding z-score [9] | PBM binding z-score [10]
1 | CGAACGAGGGCATGAGTAGATAGCAAATGCCGAT | 0.0959 | 0.081 | -0.748 | -0.189 | -1.08 | 0.99 | 1.4 | 0.988 | 0.168 | 0.198
2 | TCGAGTAGGTTAGGGGCATTGAGAATGGCGTCGA | 0.089 | 0.155 | -0.182 | 0.843 | -0.13 | 1.18 | 0.706 | 1.97 | 1.38 | 1.51
3 | GCTTGGAGATCAAGGTTAAGAAAGACTAAGCTAA | 0.0543 | 0.942 | -0.403 | 0.686 | -1.08 | 1.57 | 0.135 | 0.864 | 0.225 | 0.671
4 | GCGACTGCGGCATCAGCAGGTTACCATAACTTAA | -0.558 | -0.742 | 0.0285 | -0.388 | -1.12 | -0.34 | -0.014 | -0.695 | -0.628 | -0.649
5 | CCGACTGGGGCGGAAAGGTTACCATACCATCCGG | 0.516 | 0.85 | 0.0346 | 1.23 | -0.589 | 2.08 | 1.41 | 2.7 | 0.707 | 1.99
6 | ACTAGCAGGCCAAGTTGGGGTCACTCAAACAAAG | 3.18 | 3.16 | 0.123 | 4.07 | -0.00108 | 4.63 | 1.63 | 2.88 | 0.385 | 1.96
7 | CGTCAAAGTTCATCTAAGGTAACGTAAAGCACGC | 6.89 | 6.38 | 4.65 | 4.03 | 2.11 | 4.73 | 4.57 | 5.27 | 2.69 | 4.22
8 | TCTCGGAGGACACGAAGGCCAGAGCTTTCCAGAG | 0.413 | -0.099 | -0.863 | -0.477 | -0.953 | 0.156 | -0.048 | 0.609 | 1.81 | 1.36
9 | ACAGACAGGTGATGAACGTAACTCAGGCTATCAT | -0.0915 | -0.174 | 0.0611 | -0.231 | -0.49 | -0.156 | 0.922 | -0.0111 | 0.477 | -0.194
10 | TCATATAGGTAAATGCAAGGTGAAAGTCCGATCT | 1.57 | 1.44 | 0.321 | 1.2 | 0.456 | 2.03 | 1.03 | 2.44 | 4.33 | 3.47
11 | ACTAGCAGGCCAAGTATGGGTCACTCAAACAAAG | 0.0234 | 0.143 | -0.148 | 0.932 | -0.854 | 1.74 | 0.661 | 0.755 | -0.094 | 0.375
12 | TCGAGTAGGTTAGTCGGGGCATTCATCCAACATA | 0.0168 | -0.035 | 0.0686 | 0.86 | -0.262 | 0.795 | 0.0659 | 0.755 | 1.55 | 0.83
